An excerpt weighted towards active compounds, which were near 4.7% of everything screened.
D1 potentiator = potentiators of human D1 dopamine receptor | P21728 | HEK293 TREx D1 cells, calcium flux, dopamine EC20 potentiation | potentiation, % at 10 µM | hit rate 0.036% among 360,000 | AID 504651; in the data active = potentiation above about 30%; also: 0% is about no effect
Target sequence (P21728 whole entry, looked up): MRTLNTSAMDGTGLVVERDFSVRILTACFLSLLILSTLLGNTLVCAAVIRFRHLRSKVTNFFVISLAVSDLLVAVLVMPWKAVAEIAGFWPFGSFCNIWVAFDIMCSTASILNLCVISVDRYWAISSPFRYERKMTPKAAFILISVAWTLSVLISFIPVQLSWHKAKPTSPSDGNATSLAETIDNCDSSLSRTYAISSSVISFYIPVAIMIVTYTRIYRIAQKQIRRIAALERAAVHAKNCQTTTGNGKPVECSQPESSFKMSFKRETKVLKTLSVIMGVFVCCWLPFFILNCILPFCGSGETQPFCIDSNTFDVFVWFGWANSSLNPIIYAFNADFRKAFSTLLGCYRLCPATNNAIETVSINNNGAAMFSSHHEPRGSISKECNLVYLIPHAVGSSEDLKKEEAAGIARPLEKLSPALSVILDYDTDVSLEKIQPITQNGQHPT
D1 agonist = activates the human D1 dopamine receptor; P21728; HEK293 T-REx D1 cells, calcium flux, agonist mode; activation, % at 2 µM; hit rate 1% among 360,000; also: 0% is about no effect
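Agonism was scored from calcium flux recorded over 180 s (1 read/s) after pintool compound addition, following a 10-cycle baseline. Cells were inducible force-coupled HEK293 TREx D1, plated overnight at 30 C and loaded with no-wash calcium dye.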
TRHR ag = activates the human TRH receptor; TRHR cells, calcium flux fluo-8, FDSS agonist mode; activation, % at 2 µM; hit rate 0.18% among 360,000; AID 493084; also: 0% is about no effect
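Read-out: compound-evoked intracellular calcium rise in TRHR cells, fluo-8 dye, kinetic FDSS fluorescence at 1 s/cycle following a 10-cycle baseline. Cells cultured overnight before dye loading (30 min–1.5 h, RT).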
D1 antagonist = human D1 dopamine receptor antagonism. P21728. HEK293 TREx D1 cells, calcium flux, dopamine EC80; stronger effect = lower value. activity change, negative = inhibition, % at 10 µM. hit rate 3.2% among 360,000; in the data active = activity change below about -30%; also: % is scaled to controls: 0 for no effect and ±100 for the full control effect
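Tetracycline-induced HEK293 T-REx cells with force-coupled D1 receptor were loaded with a no-wash calcium dye. Compound was added after a 10 s baseline and read kinetically for 180 s; EC80 dopamine was then added and calcium flux followed another 180 s.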
TRHR PAM = TRH receptor (human) allosteric enhancement. P34981. TRHR cells, fluo-8 calcium fluorescence, EC20 TRH enhancement. enhancement, % at 2 µM. hit rate 0.66% among 360,000; in the data active = enhancement above about 30%; also: 0% is about no effect
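Enhancer read-out: after compound pinning and an initial kinetic agonist-mode read, an EC20 of TRH (10 nM final) was injected and fluo-8 calcium signal (Ex 480/Em 530) followed at 1 s/cycle for 100 cycles in TRHR-expressing cells.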
* hit, by the source's call; x = no result given. Rule as the data show it, unless noted: active = activation above about 30%; inactive = the rest.

SMILES | D1 potentiator | D1 agonist | TRHR ag | D1 antagonist | TRHR PAM
COc1ccc(C(CNC(=O)c2cc(=O)[nH]c3ccccc23)N2CCCC2)cc1 (configuration not stated) | -7 | 5 | 1 | -38* | -1
COc1ccc(NC(=O)C(CC(=O)O)C(C)c2ccccc2)cc1 (configuration not stated) | 5 | 7 | 0 | -39* | -2
Cc1cccc(N(C)S(=O)(=O)c2nnc(NC(=O)C3CCCCC3)s2)c1 | 0 | 4 | 0 | -9 | 5
Cc1cccc(C(=O)N2CCc3cc(-c4nc(NC(=O)CN5CCCC5)sc4C)ccc32)c1 | -6 | 5 | 0 | -2 | 3
CCOc1ccccc1NC(=O)N(Cc1ccc(C)o1)C1CCN(C(C)=O)CC1 | -1 | 0 | 0 | 4 | 10
CCOc1ncccc1C(=O)OCC(=O)Nc1ccc(S(=O)(=O)N2CCCC2)cc1 | -4 | 4 | 0 | -56* | -3
CCOc1ccc(NC(=O)CCn2c(=O)c3cccn3c3cccnc32)cc1 | -4 | 0 | 0 | 8 | 13
Cc1nn(CCc2nn[nH]n2)c2nc(-c3ccc(C4CCCCC4)cc3)cc(C(F)(F)F)c12 | -6 | 9 | -1 | -46* | -6
CC(C)[C@H](NC(=O)N1CCn2c1nc1ccccc12)C(=O)N[C@H](Cc1ccccc1)C(=O)O | -8 | 1 | 0 | -3 | -1
Cc1cccc(N2CCN(C(=O)c3ccc4c(Cl)c5c(nc4c3)CCCC5)CC2)c1C | 6 | 2 | 0 | 4 | 0
CCn1c(=O)n(CC(=O)Nc2cccc(OC)c2)c(=O)c2ccccc21 | 0 | 2 | 0 | 3 | 1
CCN1CCc2nc3sc(C(=O)c4ccc(F)cc4)c(N)c3cc2C1 | 0 | 30* | 5 | -14 | -9
O=C(CCN1C(=O)c2ccccc2C1=O)Nc1ccc(S(=O)(=O)N2CCOCC2)cc1 | -1 | 1 | 0 | -12 | 3
O=C(/C=C/c1cccc([N+](=O)[O-])c1)N1CCN(Cc2ccc3c(c2)OCO3)CC1 | -9 | 2 | -1 | -34* | -5
O=c1[nH]c2ccc(NCc3ccc(-c4ccc(F)cc4)o3)cc2[nH]1 | -2 | 33* | 1 | -6 | -1
CC(C)(C)c1ccc(-c2c(C#N)c(N)nc3c2CCCC3)s1 | -3 | 1 | 0 | -4 | 0
O=C(c1ccc(S(=O)(=O)NCC2CCCO2)cc1)N1CCc2ccccc21 (configuration not stated) | -6 | 13 | -1 | -51* | 0
CCOc1ccc(S(=O)(=O)Nc2ccc(C(=O)NCC(c3ccco3)N3CCCCC3)cc2)cc1 (configuration not stated) | 4 | 33* | 0 | 0 | -21
O=C(O)CCC(=O)N1CCN(c2nc(-c3ccccc3)c3cc(Br)ccc3n2)CC1 | -1 | 0 | 0 | 10 | 6
COc1cccc(NC(=O)CCCCCN2C(=O)[C@@H]3Cc4ccccc4CN3C2=O)c1 | -3 | 6 | 0 | -14 | -4
Cn1nc(-c2ccc3c(c2)OCCO3)c2ccccc2c1=O | -6 | 20 | 0 | -34* | -4
COc1ccc(CN2C(=O)N(c3ccc(OC)cc3)C(=O)C2CC(=O)Nc2ccccc2)cc1 (configuration not stated) | -1 | 2 | 0 | -3 | 5
O=C(COc1ccccc1)Nc1ccc([N+](=O)[O-])cc1 | -8 | 14 | 1 | -82* | 3
Cc1ccccc1Cn1c(=O)n(CCc2ccccc2)c(=O)c2c(C)c(C)sc21 | 1 | 0 | 0 | -4 | -2
CCn1c(SCC(=O)N(C)c2ccccc2)nc2c([nH]c3ccccc32)c1=O | -6 | 1 | -2 | -37* | -1
SMILES | D1 potentiator | D1 agonist | TRHR ag | D1 antagonist | TRHR PAM
Cc1ccc(S(=O)(=O)c2c(O)cc(C)c(NS(=O)(=O)c3ccc(Br)cc3)c2C)cc1 | -3 | 2 | -3 | 14 | 19
CCOC(=O)c1ccccc1NC(=O)N1CCC(CN2CCOCC2)CC1 | 0 | 0 | 0 | 1 | 1
Cc1cc(C)c(S(=O)(=O)Nc2ccc(C(N)=O)cc2)c(C)c1 | -2 | 2 | 0 | -43* | 1
CCc1noc(C)c1C(=O)N1CCN(S(=O)(=O)c2ccc(C)cc2)CC1 | -1 | 1 | 0 | -15 | -3
CCOC(=O)c1ccc(NC(=O)CC2C(=O)N(c3ccc(F)cc3)C(=O)N2Cc2cccnc2)cc1 (configuration not stated) | -1 | -2 | 0 | 12 | 6
CN(C)c1ccc(C(=O)/C=C/c2cccnc2)cc1 | -12 | 3 | -1 | 2 | 4
Cc1ccccc1-c1csc2ncnc(Sc3nnnn3C)c12 | 8 | -1 | -1 | 2 | -1
COc1ccccc1CN1C[C@@H]2C[C@@H](c3[nH]c4c(C)cccc4c3C)N3CCC[C@@]23C1=O | 32* | 44* | 0 | 70 | -4
O=C(Nc1ccccc1N1CCCC1)c1cccc(Cl)c1Cl | -2 | 2 | -1 | -32* | -8
CC1CCN(c2ccc(-c3cccc(NC(=O)C(F)(F)F)c3)nn2)CC1 | -10 | 12 | -1 | -55* | 6
COc1cc(CN2CCNC(=O)C2CC(=O)NC2CCCCC2)cc(OC)c1 (configuration not stated) | 1 | 5 | 0 | 12 | 19
O=C(Nc1ccc(N2CCN(C(=O)c3ccco3)CC2)cc1)c1ccc(Br)cc1 | -11 | 0 | 0 | -32* | -7
CCCn1c(SCC(N)=O)nnc1-c1ccco1 | -1 | 1 | -1 | -55* | 7
Cc1cc(C)n2ncc(C(=O)Nc3ccc(Cl)c(Cl)c3)c2n1 | 3 | -1 | 1 | -5 | 3
Cc1ccc(NC(=O)CSc2nccn2Cc2ccco2)cc1Cl | -5 | 4 | -1 | 3 | 35*
Cc1ccc(S(=O)(=O)N(Cc2ccc(F)cc2)Cc2ccco2)cc1 | -10 | 8 | 1 | -33* | -7
CC(=O)N1CCc2c(sc3c2c(=O)n(-c2ccccc2)c(=O)n3CC(=O)c2ccc(Cl)cc2)C1 | -4 | 0 | 0 | 21 | 0
OC(COc1ccc(Br)cc1)CN1CCN(c2ccccc2)CC1 (configuration not stated) | -6 | 12 | 1 | -46* | -2
Cc1nc2ccc(S(=O)(=O)NCC(=O)N3CCCCC3)cc2s1 | -3 | 1 | 0 | -1 | 0
O=C(COc1ccccc1)Nc1ccc(NC(=O)c2ccco2)cc1 | -3 | 4 | 0 | -73* | -4
Cc1ccc(N(Cc2cccs2)C(=O)c2ccccc2)cc1 | -1 | 1 | 0 | -34* | 2
COc1ccc(-c2nc3ccccn3c2NCc2ccc3c(c2)OCO3)cc1 | -7 | 0 | 0 | 4 | 2

Screening data (PubChem)
